Bioassay records deposited in PubChem by National Center for Advancing Translational Sciences (NCATS).
This is a sample that favours compounds with a hit; in the whole collection about 10% have one here.
3T3 cytotox: Cytotoxic Profiling in NIH 3T3 Cell Line of Diverse Libraries Using Quantitative High-Throughput Screening. NIH 3T3 viability, CellTiter-Glo ATP luminescence, 48-72 h. 94,000 compounds, 4.3% hits. Potency, µM (doses to about 96.7 µM), for inactives: at the top dose activity change, negative = cytotoxicity, actives largely listed as inhibitors; further: nearly all actives have a fitted effect of over 55% in size
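First NIH 3T3 cells are plated at 400 cells/well; next compound is pinned in; then plates incubate 48 or 72 hr at 37 °C; finally CellTiter-Glo is added and luminescence read after 10 min.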
NPR1 antag: Natriuretic polypeptide receptor (hNpr1) antagonism - Primary qHTS | HEK293 hNpr1 GloSensor cGMP, ANP-stimulated luminescence | 76,000 compounds, 1.6% hits | Potency, µM (series often up to 46.3 µM), without a hit: at the top dose activity change, negative = inhibition, most hits filed as inhibitors; calls by dose curve; further: nearly all actives have a fitted effect of over 60% in size
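HEK293 cells stably expressing human Npr1 and cGMP GloSensor pGS-40F, loaded 2 h with 2% GloSensor reagent, given compound 30 min at room temperature. Luminescence read before and 20 min after 0.1 nM hNppA.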
HEK cytotox: Cytotoxic Profiling in HEK 293 Cell Line of Diverse Libraries Using Quantitative High-Throughput Screening | 94,000 compounds, 6.6% hits | Potency, µM (series often up to 115 µM), inactives show top-dose activity change, negative = cytotoxicity, most hits filed as inhibitors | AID 1345083, 2018 | HEK 293 viability, ATP luminescence (CellTiter-Glo), 48-72 h; further: nearly all actives have a fitted effect of over 60% in size
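Luminescence from cellular ATP, measured with CellTiter-Glo, indicates HEK 293 viability. Cells plated at 250 cells/well are treated with compound for 48 or 72 hr at 37 degree Celsius before reagent addition.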
Luciferase inh: Firefly luciferase inhibition profiling of diverse chemical library using quantitative high-throughput screening. Luciferin 4-monooxygenase (Photinus pyralis), P08659. Potency, µM (series often up to 115 µM), hits mostly inhibitors. purified P. pyralis luciferase, luminescence, biochemical. 76,000 compounds, 2.5% hits; further: nearly all actives have a fitted effect of over 65% in size
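Purified 10nM P. pyralis luciferase with 10uM D-luciferin and 10uM ATP in 50mM Tris acetate pH 7.5, 10mM Mg acetate, 0.01% Tween-20, 0.05% BSA. qHTS titration; luminescence read by CCD imager.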
GPT2 inh: Primary qHTS assay for inhibitors of Glutamate pyruvate transaminase 2 (GPT2) | Alanine aminotransferase 2 (Homo sapiens), Q8TD30 | Recombinant GPT2, coupled pyruvate oxidase/HRP Amplex Red fluorescence | Potency, µM (doses to about 57.7 µM), inactives show at the highest dose activity change, negative = inhibition, usual class: inhibitors | 100,000 compounds, 0.25% hits; further: nearly all actives have a fitted effect of over 60% in size
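Recombinant GPT2 (10ng/uL) with 250uM a-KG and 2mM L-alanine, 30 min at room temperature, in HEPES pH 7.5 buffer. Pyruvate detected by pyruvate oxidase/HRP/Amplex Red fluorescence after 30 min in the dark; AOA (50uM) as positive control.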
Numbers without * were called inactive; [ ] = dose if it differs, or a comment. Unless noted, the call rests on the fitted dose curve; in most records, active means well fitted curve in the direction sought with a large enough effect; inconclusive means small, poorly fitted or top-dose-only effect, or another doubt; inactive means no such curve, though single readings can be large; an effect the other way counts as inactive or inconclusive. On the % scale 0 is the no-effect control and ±100 the full control effect; potency means the concentration at half of the fitted maximal effect.

`Cc1ccccc1C(=O)N1CCC2(CC1)C(=O)N(c1cccc(F)c1)C2c1ccccc1` (centres undefined) gave 3T3 cytotox 35µM*, HEK cytotox 25µM* and GPT2 inh inconclusive.
`O=C(N[C@@H]1CN(Cc2cccc(F)c2)C[C@H]1CO)c1ccccc1` gave 3T3 cytotox inconclusive, NPR1 antag 5%, HEK cytotox 7.1µM*, Luciferase inh inactive and GPT2 inh 1%.
`CC1(c2noc(-c3ccccc3)n2)CCN(C(=O)CCc2cc(Cl)no2)CC1` gave 3T3 cytotox inconclusive, HEK cytotox inconclusive and GPT2 inh 3%.
Screening Cn1ncc2c(C(=O)NCCc3ccc(Cl)cc3)cc(-c3ccc(Cl)nc3)nc21 returned 3T3 cytotox -36%, HEK cytotox 4% and GPT2 inh inactive.
For O=C(NC1CCN(c2cc(-c3ccc(Cl)cc3)[nH]n2)C1)c1ccc2c(c1)OCO2 (centres undefined) the results were 3T3 cytotox inconclusive, NPR1 antag -29%, HEK cytotox inconclusive, Luciferase inh inactive and GPT2 inh inconclusive.
`CCCN(C)C(=O)c1cn2cc(-c3cccc(Cl)c3)n(CC=C(C)C)c(=O)c2n1` gave 3T3 cytotox 40µM*, NPR1 antag 4%, HEK cytotox 28µM*, Luciferase inh inactive and GPT2 inh -8%.
`COc1ccc(F)cc1-c1ccc(CN2CCC(NC(=O)NC3CCCC3)C2)cc1` (centres undefined) gave 3T3 cytotox 13µM* and HEK cytotox 20µM*.
Screening Cc1cccc(N2CCN(C(=O)C3CCCN(Cc4cccnc4)CCC(=O)NCC3)CC2)c1 (centres undefined) returned 3T3 cytotox -17%, NPR1 antag -9%, HEK cytotox inconclusive, Luciferase inh inactive and GPT2 inh 2%.
Screening CSc1ccc(-c2cccc(CN3CCC(NC(=O)Nc4ccccc4)CC3)c2)cc1 returned 3T3 cytotox 14µM* and HEK cytotox inconclusive.
For COc1cc(-c2nccc3c(=O)cc(N4CCOCC4)oc23)ccn1 the results were 3T3 cytotox inconclusive, NPR1 antag 5%[70.6 µM], HEK cytotox -15%[172 µM], Luciferase inh inactive and GPT2 inh 2%[88.5 µM].
Screening Nc1ncccc1CN1CC(COc2ccccc2)C2(C1)CN(c1ccccc1)C2 (centres undefined) returned 3T3 cytotox 40µM*, NPR1 antag -30%[70.6 µM], HEK cytotox 35µM*, Luciferase inh inactive and GPT2 inh -2%[88.5 µM].
Cn1ncc2c(C(=O)NCCc3ccccc3F)cc(-c3ccc(F)cc3)nc21 was read as 3T3 cytotox inconclusive, HEK cytotox 32µM* and GPT2 inh -19%.
C#CCNC(=O)C1CCCN1Cc1cccc(-c2ccc(C)c(Cl)c2)c1 (centres undefined) was read as 3T3 cytotox 40µM* and HEK cytotox 40µM*.
For O=C1[C@@H]2C[C@@H](CN2C(=O)c2ccccn2)Oc2ccccc2N1Cc1ccc(OC(F)(F)F)cc1 the results were 3T3 cytotox -19%, NPR1 antag 4%, HEK cytotox inconclusive, Luciferase inh inactive and GPT2 inh -5%.
Cc1ccc(-c2cccc(CN3CCCC3C(=O)NC3CCCC3)c2)cc1Cl (centres undefined) was read as 3T3 cytotox inconclusive and HEK cytotox 35µM*.
For Cc1ccc(Nc2ccnc(N3CCCC3C(=O)NCC(F)F)n2)cc1 (centres undefined) the results were 3T3 cytotox inconclusive, HEK cytotox 40µM* and GPT2 inh inactive.
`O=[S+]([O-])(NC1CCN(Cc2cccc(-c3cccs3)c2)CC1)c1ccccc1` gave 3T3 cytotox 40µM*, HEK cytotox 45µM* and GPT2 inh -14%.
Screening OCCC1CN(Cc2cccn2-c2nccs2)CCN1Cc1ccc(F)c(F)c1 (centres undefined) returned 3T3 cytotox -24%, NPR1 antag -6%, HEK cytotox inconclusive, Luciferase inh inactive and GPT2 inh inconclusive.
For Cc1ccccc1C(=O)N1CCC(N2C(=O)c3c(c(C)nn3-c3ccccc3)C2C(C)C)C1 (centres undefined) the results were 3T3 cytotox inconclusive and HEK cytotox 40µM*.
For COC1CC/C=C(\C)C(=O)Nc2cc(O)cc(c2)CC(C)CC(OC)C(O)C(C)/C=C(\C)C1OC(N)=O (centres undefined) the results were GPT2 inh inactive.
CN(Cc1ccccc1)Cc1cc(C[C@@H]2C[C@H](NC(=O)C3CCC3)C2(C)C)no1 was read as 3T3 cytotox inconclusive, NPR1 antag inconclusive, HEK cytotox 35µM*, Luciferase inh inactive and GPT2 inh inconclusive.
O=C(NCc1ccc(F)cc1)c1ccc2nnc(-c3ccc(Cl)cc3)n2c1 was read as 3T3 cytotox inconclusive, HEK cytotox inconclusive and GPT2 inh -4%.
For C[S+](=O)([O-])NC1CCN(c2ccnc3ccnn23)CC1 the results were 3T3 cytotox -12%[138 µM], HEK cytotox -2%[172 µM] and GPT2 inh inactive.
Screening Cc1[nH]ncc1CNC(=O)CN1CCCc2nc(-c3ccccc3)ncc2C1=O returned 3T3 cytotox -15%, NPR1 antag -1%, HEK cytotox -15%, Luciferase inh inactive and GPT2 inh inactive.
For Clc1ccc(-c2cnc([C@@H]3COCCN3Cc3cnc[nH]3)[nH]2)cc1 the results were 3T3 cytotox -18%[138 µM], NPR1 antag 3%[70.6 µM], HEK cytotox -22%[172 µM], Luciferase inh inactive and GPT2 inh 1%[88.5 µM].
O=C1[C@@H]2C[C@@H](CN2CC2CC2)Oc2ccccc2N1Cc1cccnc1 was read as 3T3 cytotox -23%[174 µM], NPR1 antag -17%[70.6 µM], HEK cytotox inconclusive, Luciferase inh inactive and GPT2 inh 0%[88.5 µM].
`COCc1ncc(C)n1CC1CCN(S(=O)(=O)c2c(C)noc2C)CC1` gave 3T3 cytotox -12%, HEK cytotox -18% and GPT2 inh inactive.
